Common to all, as to assay: NCI-60 one-dose screen, 48 h (100 = growth as untreated, 0 = no growth, -100 = all killed)
For one assay, the system named is SK-MEL-2 melanoma. Particulars: 10 µM unless noted.
The next assay deals with EKVX NSCLC. Particulars: 10 µM unless noted.
In a further assay the test system is SN12C renal. To be noted: 10 µM unless noted.
A further assay concerns UO-31 renal. To be noted: 10 µM unless noted.
The subject of the next assay is TK-10 renal. To be noted: 10 µM unless noted.
In the next assay the test system is ACHN renal. Particulars: 10 µM unless noted.
For the next assay, the system named is CAKI-1 renal. To be noted: 10 µM unless noted.
A further assay has as its system A498 renal. Particulars: 10 µM unless noted.
Another assay deals with CCRF-CEM leukemia. To be noted: 10 µM unless noted.
Another assay deals with MOLT-4 leukemia. To be noted: 10 µM unless noted.
The next assay has as its system RPMI-8226 leukemia. To be noted: 10 µM.
The test system of a further assay is OVCAR-8 ovarian. To be noted: 10 µM unless noted.
For another assay, the system named is OVCAR-5 ovarian. Particulars: 10 µM unless noted.
The test system of a further assay is OVCAR-4 ovarian. To be noted: 10 µM unless noted.
The next assay has as its system SK-OV-3 ovarian. To be noted: 10 µM.
In another assay the test system is IGROV1 ovarian. To be noted: 10 µM unless noted.
Another assay deals with OVCAR-3 ovarian. To be noted: 10 µM unless noted.
Another assay concerns HS 578T breast. To be noted: 10 µM unless noted.
The next assay has as its system NCI/ADR-RES ovarian. Particulars: 10 µM unless noted.
In another assay the test system is SR leukemia. To be noted: 10 µM unless noted.

The results in this text go back to PubChem BioAssay (NCI).

Compounds without any hit were thinned out: in the full panel of roughly 83,000, 20% have a hit.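 Values shown are percent growth following 48 h exposure of cells in 96-well plates to a single concentration of compound; below 10 was considered active.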 Unmarked numbers belong to inactive results. Calls of active or inactive are those of the source.

As for `COc1cccc(C2C3=C(COC3=O)N(CCO)c3cc4c(cc32)OCO4)c1` (configuration not stated), the growth in the assay with SK-MEL-2 melanoma is 33%; with EKVX NSCLC it was 36.2%; with SN12C renal, 46.7%; with UO-31 renal, 57.7%; with TK-10 renal it was 59.8%; in the assay on ACHN renal, 48.4%. The growth is 30% in the assay on CAKI-1 renal; -5.85% (active) in the assay on A498 renal; 21.3% in the assay with CCRF-CEM leukemia; 27.1% in the assay with MOLT-4 leukemia; 31.4% with RPMI-8226 leukemia; 42.3% with OVCAR-8 ovarian. Besides, the growth is 35.6% in the assay on OVCAR-5 ovarian; 40.6% with OVCAR-4 ovarian; 20.8% with SK-OV-3 ovarian; 30.4% in the assay with IGROV1 ovarian; -64.9% (active) in the assay on OVCAR-3 ovarian; 2.25% (active) in the assay with HS 578T breast. In addition, the growth with NCI/ADR-RES ovarian was -16.2% (active).

With `CC(=O)N(CC(O)CO)c1c(I)c(C(=O)NCCO)c(I)c(C(=O)NCC(O)CO)c1I` (configuration not stated), the growth is 95.8% in the assay with SK-MEL-2 melanoma; 105% in the assay with EKVX NSCLC; 98.9% in the assay with SN12C renal; 69.3% in the assay on UO-31 renal; 114% with TK-10 renal; 103% with ACHN renal. The growth was 99.3% in the assay on CAKI-1 renal; 110% in the assay with A498 renal; 77.2% with SR leukemia; 102% in the assay with RPMI-8226 leukemia; 95.9% in the assay with OVCAR-8 ovarian; 99.8% in the assay on OVCAR-5 ovarian. The growth in the assay with OVCAR-4 ovarian is 102%; in the assay with SK-OV-3 ovarian, 103%; with IGROV1 ovarian it was 103%; in the assay on OVCAR-3 ovarian it was 107%; in the assay on HS 578T breast, 116%.

With `O=C(COc1cccc(/C=C2\COc3ccccc3C2=O)c1)c1ccccc1`, the growth in the assay on SK-MEL-2 melanoma was 70.7%; in the assay on EKVX NSCLC, 84%; with SN12C renal it was 84.9%; with UO-31 renal, 75.1%; in the assay with TK-10 renal, 92.2%; with ACHN renal it was 86.8%. The growth in the assay with CAKI-1 renal is 53.2%; in the assay on A498 renal it was 86.9%; in the assay on CCRF-CEM leukemia, -32.7% (active); in the assay with SR leukemia, -62.4% (active); with RPMI-8226 leukemia, -51.1% (active); in the assay with OVCAR-8 ovarian it was 19.1%. For the same compound, the growth in the assay with OVCAR-4 ovarian is 79.2%; with SK-OV-3 ovarian, 98.7%; with OVCAR-3 ovarian, 80.3%; in the assay with HS 578T breast, -28.2% (active).

On to `COc1cc(-c2nc3ccccc3o2)cc(CN2CCN(c3ccccc3)CC2)c1O`, for which the growth in the assay with SK-MEL-2 melanoma is 75%; with EKVX NSCLC, 71.8%; with SN12C renal it was 66.2%; in the assay with UO-31 renal, 43.8%; in the assay on TK-10 renal, 117%; with ACHN renal, 73.6%. Besides, the growth in the assay on CAKI-1 renal is 84.9%; in the assay with A498 renal, 77.6%; in the assay on MOLT-4 leukemia it was 92.5%; in the assay on SR leukemia it was 45.1%; with RPMI-8226 leukemia, 53.2%; in the assay with OVCAR-8 ovarian, 78.3%. In addition, the growth with OVCAR-5 ovarian is 117%; in the assay on OVCAR-4 ovarian, 84.6%; in the assay with SK-OV-3 ovarian it was 116%; in the assay with IGROV1 ovarian, 86.8%; in the assay with OVCAR-3 ovarian it was 63.7%; with HS 578T breast, 110%. Moreover, the growth in the assay with NCI/ADR-RES ovarian was 69.4%.

In the case of `CCCCc1ccc(C(O)(CCN2CC3CCC(CC3)C2)c2ccccc2)cc1` (configuration not stated), the growth in the assay on SK-MEL-2 melanoma was 98%; with EKVX NSCLC, 87.4%; with SN12C renal it was 95.7%; with UO-31 renal, 65.3%; with TK-10 renal, 104%; in the assay on ACHN renal, 94.5%. Besides, the growth was 92.6% in the assay on CAKI-1 renal; 77% with A498 renal; 80.9% in the assay on MOLT-4 leukemia; 68% with SR leukemia; 72.2% in the assay with RPMI-8226 leukemia; 104% in the assay on OVCAR-8 ovarian. Besides, the growth with OVCAR-5 ovarian is 90.9%; in the assay with OVCAR-4 ovarian it was 97%; with SK-OV-3 ovarian it was 91.2%; with IGROV1 ovarian, 95.2%; in the assay with OVCAR-3 ovarian, 91.9%.

Take `Cc1cc(NS(=O)(=O)c2ccc(NC(=O)COc3ccc(-c4cc5ccccc5[nH]4)cc3)cc2)no1`: the growth is 27.3% with SK-MEL-2 melanoma; 54.4% in the assay with EKVX NSCLC; 39.2% in the assay with SN12C renal; 26.4% in the assay with UO-31 renal; 52.6% in the assay on TK-10 renal; 21.7% in the assay on ACHN renal. Also, the growth in the assay on CAKI-1 renal is 57.5%; in the assay with A498 renal, 42.9%; in the assay on SR leukemia, -5.32% (active); in the assay on RPMI-8226 leukemia, 24.9%; in the assay with OVCAR-8 ovarian it was 32.3%; in the assay on OVCAR-5 ovarian it was 52.3%. The growth in the assay with SK-OV-3 ovarian was 13.7%; in the assay with IGROV1 ovarian, 35.3%; in the assay on OVCAR-3 ovarian, -0.541% (active); in the assay on HS 578T breast it was 16.6%; with NCI/ADR-RES ovarian it was 9.15% (active).

For the compound `COc1ccc2nc(-n3nc(C)cc3C)c(-n3nc(C)cc3C)nc2c1`, the growth in the assay on SK-MEL-2 melanoma is 111%; in the assay with EKVX NSCLC it was 91.7%; with SN12C renal, 104%; in the assay on UO-31 renal it was 86.5%; in the assay on TK-10 renal, 113%; in the assay with ACHN renal it was 113%. Moreover, the growth in the assay with CAKI-1 renal was 93.4%; in the assay on A498 renal, 96.7%; with MOLT-4 leukemia, 104%; in the assay with SR leukemia, 95%; with RPMI-8226 leukemia, 102%; in the assay on OVCAR-8 ovarian it was 126%. For the same compound, the growth is 103% in the assay on OVCAR-5 ovarian; 111% with OVCAR-4 ovarian; 113% with SK-OV-3 ovarian; 113% in the assay with IGROV1 ovarian; 126% in the assay with OVCAR-3 ovarian; 100% with NCI/ADR-RES ovarian.

Consider `Nc1cc(Br)c(-c2nnc(CCC(=O)c3nc4ccccc4[nH]3)o2)c(Br)c1`, for which the growth was 34.3% in the assay on SK-MEL-2 melanoma; 95.6% in the assay on EKVX NSCLC; 95.4% with SN12C renal; 47.4% in the assay with UO-31 renal; 101% in the assay with TK-10 renal; 102% in the assay with ACHN renal. For the same compound, the growth in the assay on CAKI-1 renal was 90.5%; in the assay on A498 renal it was 71.7%; in the assay with MOLT-4 leukemia, 68.2%; in the assay on SR leukemia, 18.5%; with RPMI-8226 leukemia it was 79.6%; with OVCAR-8 ovarian it was 95.2%. Besides, the growth was 97.2% with OVCAR-5 ovarian; 82.4% with OVCAR-4 ovarian; 81.8% in the assay on SK-OV-3 ovarian; 76.8% with IGROV1 ovarian; 49.1% with OVCAR-3 ovarian; 99.6% in the assay on HS 578T breast. For the same compound, the growth in the assay with NCI/ADR-RES ovarian was 89.6%.
